Source: PubChem BioAssay (Broad Institute)
Wnt act: Wnt/beta-catenin pathway activators, primary screen, cell-based, plate reader, single point. Wnt/beta-catenin reporter cell assay, activator. 300,000 tested, 1.2% active. activation, % at 9.35 µM; in the data active = activation above about 30%, passing the limit was not always enough; inconclusive = no clear call, values can overlap the other calls;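 note: 0% = neutral control wells and 100% = positive control wells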
esBAF inh: Bmi1 luciferase reporter increase in mESCs, primary screen, esBAF inhibitor project, mouse ES cells, Bmi1 luciferase knock-in, single point; 350,000 tested, 2% active; 24 h; 100% = twice the neutral-well signal; reporter increase, % at 12.5 µM; in the data active = activation above about 40%; inconclusive = no clear call, values can overlap the other calls;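 note: 0% = median of the plate's neutral control wells and 100% = double that signal; a rise in the Bmi1 reporter signal indicates esBAF inhibition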
Glyco luc inh: increase of ERlucT glycosylation luciferase signal, primary screen, N-linked glycosylation inhibitor project, D54 ERlucT cells, luminescence, set 2; D54 ERlucT glycosylation luciferase reporter, 24 h; percent of 100 nM tunicamycin response; reporter increase, % at 12.5 µM; 360,000 tested, 0.23% active; AID 588692, 2011;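 active = mean luciferase reporter signal, scaled so untreated is 0 and the glycosylation-blocking control 100, at or above a set limit in every replicate; inconclusive = mean reaches the limit but not every replicate does; inactive = mean below the limit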;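 note: luciferase carries N-glycosylation sites so blocking glycosylation raises the light; 0% = median of neutral control wells and 100% = median of 100 nM tunicamycin wells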
MITF act: activators of MITF-driven TRPM1 promoter reporter, primary screen, cell-based, SK-MEL-5, luciferase, single point; SK-MEL-5 TRPM1-promoter luciferase, 24 h; % of positive control, neutral wells = 0; activation, % at 12.5 µM; 300,000 tested, 0.75% active; AID 588334, 2011;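 active = mean activation of at least 80% with every replicate also reaching 80%; inconclusive = mean reaches 80% but some replicate falls short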;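 note: 0% = neutral control wells and 100% = parthenolide positive control wells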
PfHsp90 yeast 2: growth inhibition of PfHsp90-expressing yeast, primary screen, antimalarial PfHsp90 inhibitor project, S. cerevisiae, BacTiter-Glo luminescence, single point, set 2. BacTiter-Glo ATP, 48 h; yeast lacking PDR1 and PDR3 efflux regulators. inhibition, % at 9.4 µM. 310,000 tested, 0.32% active;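 active = every replicate shows inhibition above about 80%, whatever the replicate mean, limit read from the data; inconclusive = mean inhibition reaches the set limit but some replicate falls short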;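 note: 0% = DMSO neutral controls and 100% = 20 µM radicicol positive controls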
Vif inh: HIV Vif self-association inhibitors, primary screen, imaging, HEK293T, single point | HEK293T cells, Vif self-association by quenched fluorescence, 24 h | inhibition, % at 7.49 µM | 340,000 tested, 0.35% active | AID 602346, 2012; in the data active = inhibition above about 50%, passing the limit was not always enough; inconclusive = no clear call, values can overlap the other calls; inactive = below about 31%
Active calls of the source: *; ? = inconclusive; / = no result shown. Hits are enriched below; roughly 3% of the tested compounds scored in any of these assays.

SMILES	Wnt act	esBAF inh	Glyco luc inh	MITF act	PfHsp90 yeast 2	Vif inh
COc1ccccc1NC(=O)C(=O)N/N=C/c1cccs1	15	76*	4	48	-2	-9
O=C(c1ccco1)N1CCN(c2ncnc3c2oc2ccccc23)CC1	/	58*	-3	/	4	1
O=C(NCSc1ccnc(SCNC(=O)c2ccc(F)cc2)n1)c1ccc(F)cc1	/	-5	1	/	-58	3
CCCc1cc(=O)oc2cc(OCc3ccc(C(=O)O)cc3)ccc12	5	53*	5	23	109*	-5
O=C(Nc1ccc(Cc2ccncc2)cc1)c1ccc([N+](=O)[O-])o1	0	10	34*	-45	-19	48
O=C(Nc1nc(COc2ccccc2)cs1)C12CC3CC(CC(C3)C1)C2	11	26	-4	42	20	-5
CC(C)NC(=O)CCc1nnc(Cc2cccc(C(F)(F)F)c2)o1	3	67*	2	53	-21	17
CN1CCN(/N=C/c2ccc(OCc3ccccc3)cc2)CC1	16	40	-8	85*	1	-5
O=C(NCCc1ccccc1)c1ccc(-n2cnnn2)cc1	7	48*	-1	39	-17	/
O=C(CCN1C(=O)S/C(=C\c2ccccc2)C1=O)Nc1ccc(S(=O)(=O)Nc2nccs2)cc1	/	-5	-3	-1	2	3
CCOc1ccc(C(=O)NC2CCCCCCC2)cc1	42*	/	-10	79	2	-8
Cc1ccc(SCC(=O)Nc2ccc(N3CCN(C)CC3)c(F)c2)cc1	40*	30	-5	/	17	5
COc1cc(F)ccc1-c1csc(C(NC(C)=O)c2ccc(F)c(F)c2)n1 (stereo unspecified)	-2	3	42*	/	/	5
CC(C)n1cnnc1SCC(=O)Nc1ccc(N2CCCCC2)cc1	4	4	6	9	-5	1
CC(=O)O/N=C(\N)c1ccc(-c2csnn2)cc1	-1	54*	-1	43	0	-2
CN=c1scc(-c2ccccc2F)n1/N=C/c1ccc(O)c(O)c1O	-7	-78	-5	-86	16	14
Cc1ccccc1C(=O)c1cccn1CC(=O)NCc1cccc(Cl)c1	5	64*	-1	39	9	-7
Cc1ccc(CNC(=O)Nc2ccccc2)cc1	21	46*	-2	?	-4	12
O=C(OCc1ccccc1)c1cccc(-c2nnc(-c3ccccc3)o2)c1	/	27	-3	23	-5	7
COc1ccc(Cl)cc1NC(=O)CN(C)CC(=O)Nc1cc(OC)c(OC)c(OC)c1	1	-3	33*	-15	-8	-9
O=C(NCCCSc1ccccc1)c1cccnc1	1	-5	0	1	-3	-5
O=C1/C(=C/c2ccco2)CCC1C1CCCC1 (stereo unspecified)	38*	17	-2	20	-13	-11
Cc1ccc(N(Cc2ccccc2)C(=O)c2cccc(S(=O)(=O)N3CC(C)OC(C)C3)c2)cc1 (stereo unspecified)	-1	64*	-6	9	6	-15
Cc1nc(NC(=O)c2ccccc2)sc1-c1csc(NCc2ccccc2)n1	0	18	-6	6	-28	-3
Oc1ccc(N=Nc2c(O)ccc3ccccc23)cc1	-4	-76	1	10	127*	/
O=C(Nc1nccs1)c1ccc2ccccc2c1	22	7	-11	47	-38	-3
N#Cc1nc(-c2ccc(Cl)cc2)oc1NCCc1ccccn1	36*	24	-3	27	6	-19
O=C(CCS(=O)(=O)c1ccccc1)NC12CC3CC(CC(C3)C1)C2	0	36	-3	97*	11	-5
C[C@@H]1CCCCO[C@@H](CN(C)C(=O)NC2CCCCC2)[C@@H](C)CN([C@H](C)CO)C(=O)c2cc(NS(=O)(=O)c3cn(C)cn3)ccc2O1	/	-6	/	/	/	/
